Assay [1] can be described thus: inhibitors of TNFa-induced NFkB p65 translocation, primary screen, imaging, HUVEC, MLSMR starter and 10KST1 sets (AID 438;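 active means inhibition above 20% together with a positive visual image hit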;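 further: compound added about 3h40 before a 20 min TNFalpha stimulation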;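 on inhibition: signal is the nuclear over cytoplasmic p65 intensity ratio per well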). To be noted: HUVEC TNFa-induced p65 nuclear translocation; cell count: measured here: nuclei count (cytotoxicity indicator), at 2.08 µM; inhibition: at 2 µM, stronger effect = higher value, 0% TNFa-plus-vehicle, 100% no-TNFa wells.
A short description of assay [2]: reduction of polyQ htt aggregates in cells – imaging, exon1htt(103Q)mCFP cells, high-content imaging, primary screen (AID 483;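 active means visual image review flags a hit and inhibition of aggregation exceeds 20%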;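 further: compound exposure lasted 3 days before fixation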;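 on nuclei count: percent of the per-plate median nuclei count of sample wells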). To be noted: exon1htt(103Q)mCFP cell line, aggregate imaging, at 2 µM; inhibition of aggregation: stronger effect = higher value; nuclei count: measured here: cell count, toxicity.
The nature of assay [3]: endothelial E-selectin expression blockers – imaging, HUVEC, immunofluorescence, MLSMR starter and 10KST1 sets, primary screen (AID 487).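 On inhibition: signal is fraction of cell area covered by stained E-selectin grains.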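 On nuclei count: 100% = median nuclei count of all wells on the same plate.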 To be noted: HUVEC TNFalpha-induced E-selectin immunofluorescence imaging, at 2 µM; inhibition: stronger effect = higher value; nuclei count: measured here: cell number, toxicity.
For assay [4], the target named is Voltage-gated potassium channel subunit beta-2 (Rattus norvegicus) (UniProt P62483). Kind of assay: inhibitors of rat Kvbeta2 reductase activity – biochemical, NADPH fluorescence, primary screen (AID 622;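 active means fluorescence slope higher than the sample average by over 3 SD, cut at about -0.22 in these data, passing the limit was not always enough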;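 further: slope of raw intensity against log time taken from 70 to 1610 s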). As to conditions: recombinant KvBeta, 4-cyanobenzaldehyde reduction, at 10 µM, stronger effect = higher value.
For assay [5] the target is unchanged. Description: enhancers of rat Kvbeta2 NADPH turnover – biochemical, NADPH fluorescence, primary screen (AID 623;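 active means NADPH fluorescence slope more negative than the mean of all samples by about 3 SD, 99.7% confidence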;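 further: fluorescence intensity change per second fitted from 20 to 320 s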). As to conditions: Recombinant KvBeta, NADPH fluorescence decrease slope, 10 min; at 10 µM; stronger effect = lower value.
Assay [6] deals with Alpha-2C adrenergic receptor (Homo sapiens) (UniProt P18825). Description: compounds altering alpha2C-coupled GIRK flux – cell-based, HEK293 alpha2C/GIRK1/2, thallium flux, primary screen (AID 624;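 active means fluorescence slope after compound addition differing from the mean of all screened samples at 99.7% confidence, in either direction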;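 further: slope of fluorescence ratio to pre-addition baseline per second over 15 to 24 s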). As to conditions: thallium flux BTC fluorescence, at 10 µM, actives lie on both sides.
The nature of assay [7]: blockers of RIG-like receptor reporter activation – cell-based, Sendai virus stimulus, luciferase, 10K MLSCN set, TLR/RLR signaling modifier project, primary screen (AID 602276;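 active means inhibition at or above 50% at 10 µM; inactive means inhibition below 50%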;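 further: firefly luciferase from ISG56 promoter only with Renilla not read in this screen; 0% = Sendai virus plus DMSO and 100% = medium plus DMSO without virus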). As to conditions: HEK293 RL24 IRF3 luciferase reporter, at 10 µM, stronger effect = higher value. Background: In a reporter assay the amount or activity of a reporter protein is the signal.
Assay [8] can be described thus: TLR3 IRF3 reporter activation blockers – cell-based, poly I:C stimulus, luciferase, 10K MLSCN set, primary screen (AID 602277;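 active means inhibition of the reporter signal at or above 50%; inactive means inhibition below 50%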). As to conditions: HEK293-TLR3 RL24 IRF3 luciferase reporter, at 10 µM, stronger effect = higher value.

SMILES strings stand for the structures. Calls of active or inactive are those of the source.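 How the source made its calls, unless noted: active means visually confirmed hit in the image check and inhibition above 20%; inconclusive means visually confirmed hit but inhibition not above 20%; inactive means no visual hit in the image check.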

Voltage-gated potassium channel subunit beta-2 (Rattus norvegicus), sequence (P62483 whole entry, looked up): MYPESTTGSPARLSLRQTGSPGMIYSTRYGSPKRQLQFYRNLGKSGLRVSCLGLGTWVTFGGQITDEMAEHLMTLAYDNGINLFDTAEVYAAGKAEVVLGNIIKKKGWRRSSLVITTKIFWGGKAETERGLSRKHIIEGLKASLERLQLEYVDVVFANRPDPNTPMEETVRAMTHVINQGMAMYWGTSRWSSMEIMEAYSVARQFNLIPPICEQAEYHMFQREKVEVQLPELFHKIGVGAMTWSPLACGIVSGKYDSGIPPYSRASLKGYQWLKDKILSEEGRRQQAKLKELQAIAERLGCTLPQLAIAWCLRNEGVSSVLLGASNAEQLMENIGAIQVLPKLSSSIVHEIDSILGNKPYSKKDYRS
Alpha-2C adrenergic receptor (Homo sapiens), sequence (P18825 whole entry, looked up): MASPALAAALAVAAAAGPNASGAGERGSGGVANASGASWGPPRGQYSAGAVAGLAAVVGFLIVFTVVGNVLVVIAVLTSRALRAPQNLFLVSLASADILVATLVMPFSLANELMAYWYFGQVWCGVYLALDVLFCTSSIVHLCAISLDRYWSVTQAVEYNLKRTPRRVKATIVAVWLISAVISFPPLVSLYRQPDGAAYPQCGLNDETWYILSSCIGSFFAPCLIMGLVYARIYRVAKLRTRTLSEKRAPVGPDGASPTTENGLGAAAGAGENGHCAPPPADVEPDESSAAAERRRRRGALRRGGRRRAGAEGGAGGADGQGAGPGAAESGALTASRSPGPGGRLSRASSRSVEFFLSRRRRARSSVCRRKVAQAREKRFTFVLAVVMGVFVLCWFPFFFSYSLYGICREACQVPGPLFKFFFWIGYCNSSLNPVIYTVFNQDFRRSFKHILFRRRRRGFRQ

One may read the inhibition as the change of the read-out against control, counted positive when it falls. On to `CCCCOC(=O)c1[nH]c2c(c1C)C(=O)CC(c1cc(OC)c(OC)c(OC)c1)C2` (centres undefined), for which the cell count in assay [1] turned out to be 546. Further, the inhibition in assay [1] was -1.7% (inactive); in assay [3], -7.4% (inactive); in assay [7], 7.86% (inactive); in assay [8] it was -20.9% (inactive). Moreover, the inhibition of aggregation in assay [2] is 18.4% (inactive). The nuclei count was found to be 79.6% in assay [2] and 104% in assay [3]. In assay [4], the fluorescence slope is -0.57 (inactive). Moreover, the NADPH fluorescence slope in assay [5] is -2.8e-05 (inactive). For the same compound, the slope in assay [6] is 0.00591 (inactive).
Regarding `O=C(O)CCc1ccc(-c2cccs2)o1`, the cell count in assay [1] came to 314. For the same compound, the inhibition in assay [1] was -7.8% (inactive); in assay [3], -23.1% (inactive); in assay [7], 16.2% (inactive); in assay [8], 27% (inactive). The inhibition of aggregation in assay [2] was -10.2% (inactive). Moreover, the nuclei count in assay [2] stood at 103%; in assay [3], 118%. Besides, the fluorescence slope in assay [4] was -0.366 (inactive). Also, the NADPH fluorescence slope in assay [5] is -0.00014 (inactive). In addition, in assay [6], the slope was 0.00568 (inactive).
In the case of `c1ccc2ncc(-n3cnnn3)cc2c1`, the cell count in assay [1] stood at 705. For the same compound, the inhibition in assay [1] is -4.7% (inactive); in assay [3] it was -118% (inactive); in assay [7] it was 9.03% (inactive); in assay [8] it was 11.8% (inactive). Besides, the inhibition of aggregation in assay [2] is 7.3% (inactive). The nuclei count came to 110% in assay [2] and 117% in assay [3]. For the same compound, the fluorescence slope in assay [4] is -0.411 (inactive). Further, in assay [5], the NADPH fluorescence slope was -2e-05 (inactive). In addition, in assay [6], the slope was 0.00684 (inactive).
With `CCOC(=O)c1ccc(N2C(=O)CC(NC3CCN(C(=O)c4ccc(F)cc4)CC3)C2=O)cc1` (centres undefined), in assay [1], the cell count was found to be 699. For the same compound, the inhibition in assay [1] is 8.6% (inactive); in assay [3], -30.3% (inactive); in assay [7] it was -1.5% (inactive); in assay [8] it was -3.21% (inactive). Moreover, the inhibition of aggregation in assay [2] was 7.9% (inactive). For the same compound, the nuclei count in assay [2] was determined as 102%; in assay [3], 98.3%. Besides, the fluorescence slope in assay [4] was -0.416 (inactive). Also, in assay [5], the NADPH fluorescence slope is 2.4e-05 (inactive). In assay [6], the slope was 0.00425 (inactive).
As to `CC(C)C(c1nnnn1C1CCCC1)N1CCCc2ccccc21` (centres undefined), the cell count in assay [1] amounted to 706. For the same compound, the inhibition in assay [1] was -6.9% (inactive); in assay [3] it was -47.1% (inactive); in assay [7], -17.8% (inactive); in assay [8] it was -6.74% (inactive). The inhibition of aggregation in assay [2] is 5.4% (inactive). For the same compound, the nuclei count turned out to be 95.4% in assay [2] and 107% in assay [3]. Moreover, in assay [4], the fluorescence slope is -0.423 (inactive). The NADPH fluorescence slope in assay [5] is -7.3e-05 (inactive). Further, the slope in assay [6] is 0.00444 (inactive).
Consider `COc1ccc(NC(=O)N2CCN(c3nc(-c4cccc(OC)c4)cs3)CC2)cc1`, for which the cell count in assay [1] turned out to be 564. For the same compound, the inhibition in assay [1] was -7.5% (inactive); in assay [3], -23.1% (inactive); in assay [7] it was 2.91% (inactive); in assay [8], -56.5% (inactive). Also, the inhibition of aggregation in assay [2] was 8.8% (inactive). In addition, the nuclei count in assay [2] was 93.9%; in assay [3] it was 104%. The fluorescence slope in assay [4] is -0.478 (inactive). For the same compound, in assay [5], the NADPH fluorescence slope is -3.3e-05 (inactive). The slope in assay [6] is 0.0039 (inactive).
Take `CCOC(=O)C(NC(=O)Nc1ccccc1)(OCC)C(F)(F)F` (centres undefined): the cell count in assay [1] turned out to be 517. In addition, the inhibition was -2.4% (inactive) in assay [1], 25% (inactive) in assay [3], 16.5% (inactive) in assay [7] and 30.2% (inactive) in assay [8]. The inhibition of aggregation in assay [2] was -2.5% (inactive). The values for the nuclei count in assay [2] and in assay [3] were 97.9% and 89.1%, respectively. Also, in assay [4], the fluorescence slope is -0.639 (inactive). Further, the NADPH fluorescence slope in assay [5] is 1.8e-05 (inactive). The slope in assay [6] is 0.0106 (inactive).
With `N#Cc1nc(-c2ccccc2Cl)oc1N1CCOCC1`, the cell count in assay [1] was determined as 332. Further, the inhibition is 5% (inactive) in assay [1], -53.5% (inactive) in assay [3], 5.17% (inactive) in assay [7] and -5.75% (inactive) in assay [8]. For the same compound, in assay [2], the inhibition of aggregation is 10.4% (inactive). Further, the nuclei count in assay [2] amounted to 96.7%; in assay [3], 116%. Further, in assay [4], the fluorescence slope is -0.356 (inactive). In addition, the NADPH fluorescence slope in assay [5] is 3.4e-06 (inactive). In addition, in assay [6], the slope was 0.00468 (inactive).
In the case of `CNC(=O)CSc1nnc(-c2ccc(S(=O)(=O)N3CCCC3)cc2)n1-c1cccc(C)c1C`, in assay [1], the cell count worked out at 643. For the same compound, the inhibition in assay [1] is -2.4% (inactive); in assay [3], -87.7% (inactive); in assay [7], 12.2% (inactive); in assay [8], 33.2% (inactive). Moreover, the inhibition of aggregation in assay [2] was -15.2% (inactive). The figures for the nuclei count in assay [2] and in assay [3] were 108% and 106%, respectively. The fluorescence slope in assay [4] is -0.458 (inactive). Further, the NADPH fluorescence slope in assay [5] is -4.2e-05 (inactive). Further, the slope in assay [6] is 0.00667 (inactive).
On to `CC(=O)c1cnc2cc(-c3ccccc3)nn2c1C`, for which the cell count in assay [1] is 283. In addition, the inhibition is 7.2% (inactive) in assay [1], -84.1% (inactive) in assay [3], -65.5% (inactive) in assay [7] and -115% (inactive) in assay [8]. Also, the inhibition of aggregation in assay [2] is 26.1% (inactive). Moreover, the nuclei count in assay [2] was 84.2%; in assay [3], 97.5%. For the same compound, the fluorescence slope in assay [4] was -0.343 (inactive). Besides, in assay [5], the NADPH fluorescence slope was -5.4e-05 (inactive). In assay [6], the slope was 0.00763 (inactive).
Consider `CCOCCCNC(=O)CC1Oc2ccc(C)cc2NC1=O` (centres undefined), for which, in assay [1], the cell count came to 595. Besides, the inhibition is -6.2% (inactive) in assay [1], -6.5% (inactive) in assay [3], 5.01% (inactive) in assay [7] and 19.8% (inactive) in assay [8]. Besides, the inhibition of aggregation in assay [2] was 8.5% (inactive). Also, the results for the nuclei count in assay [2] and in assay [3] were 107% and 121%, respectively. In assay [4], the fluorescence slope is -0.525 (inactive). Also, in assay [5], the NADPH fluorescence slope is -3.6e-05 (inactive). Also, the slope in assay [6] is 0.00596 (inactive).
Consider `CC(C)(C)OC(=O)NCCc1nnc(SCC(=O)c2ccc(Cl)cc2)o1`, for which the cell count in assay [1] was determined as 282. Further, the inhibition in assay [1] is -3.2% (inactive); in assay [3], -56.7% (inactive); in assay [7], 5.48% (inactive); in assay [8], 34.1% (inactive). Moreover, the inhibition of aggregation in assay [2] was 36.8% (inactive). Moreover, the results for the nuclei count in assay [2] and in assay [3] were 77.1% and 85.4%, respectively. Further, the fluorescence slope in assay [4] was -0.495 (inactive). Further, the NADPH fluorescence slope in assay [5] was 1.3e-05 (inactive). In assay [6], the slope was 0.00407 (inactive).
On to `CCc1[nH]nc2c1C1(CCN(C(=O)OCc3ccccc3)CC1)C(C#N)=C(N)O2`, for which the cell count in assay [1] turned out to be 823. Moreover, the inhibition was 0.6% (inactive) in assay [1], -28.9% (inactive) in assay [3], 17.6% (inactive) in assay [7] and 13.6% (inactive) in assay [8]. The inhibition of aggregation in assay [2] is 12.7% (inactive). In addition, the nuclei count in assay [2] came to 114%; in assay [3] it was 124%. Also, the fluorescence slope in assay [4] was -0.494 (inactive). Besides, the NADPH fluorescence slope in assay [5] was -4.5e-05 (inactive). Moreover, the slope in assay [6] is 0.00458 (inactive).
Take `O=C1c2cccnc2C(=O)N1c1cccc(-c2nc3ccccc3o2)c1`: in assay [1], the cell count is 339. Further, the inhibition in assay [1] was 9.1% (inactive); in assay [3], -87.2% (inactive); in assay [7], 13.3% (inactive); in assay [8], 13.5% (inactive). Moreover, the inhibition of aggregation in assay [2] was 28.9% (inactive). The nuclei count in assay [2] came to 84%; in assay [3], 117%. The fluorescence slope in assay [4] was -0.417 (inactive). Further, the NADPH fluorescence slope in assay [5] was -4e-05 (inactive). Further, the slope in assay [6] was 0.00507 (inactive).

The values are drawn from PubChem BioAssay.
